GoLoco inh red = RGS12 GoLoco-Gai1 interaction inhibition. P63096. Gai1:RGS12 GoLoco peptide FP, rhodamine, 10 min. Potency, µM (highest dose often 61.6 µM), for the others: at the highest dose activity, negative = inhibition, hits mostly inhibitors. 230,000 tested, 0.44% active; active means well fitted inhibition curve with a large enough effect, not every such curve was filed as active; inactive means no such curve, though single readings can be large or run the other way; further: potency means the concentration at half of the fitted maximal effect; nearly all actives have a fitted effect of over 30% in size
ALDH1A1 inh = ALDH1A1 (human) enzyme inhibition; P00352; Purified ALDH1A1, NADH fluorescence, propionaldehyde substrate; Potency, µM (top dose mostly 75.3 µM), for inactives: top-dose activity, negative = inhibition, hits mostly inhibitors; 220,000 tested, 7.3% active; AID 1030;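 further: potency means the concentration at half of the fitted maximal effect; plate controls were no enzyme wells and a reference inhibitor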
Coupling enz = coupling enzyme interference in Giardia aldolase counter-screen | coupling enzyme system counterscreen, AmpLite Red fluorescence | activity change, negative = inhibition, % at 58.2 µM, hits read low | 290,000 tested, 0.67% active; in the data active means activity change below about -30%
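Counterscreen of the coupled detection system alone, without aldolase: glyceraldehyde-3-phosphate coupling enzymes plus AmpLite Red readout. Compounds at 57.5 uM final, 10 min RT preincubation, 20 min RT reaction, fluorescence 525/598 nm.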
KDM4E inh = blocks human JMJD2E demethylase activity. JMJD2E catalytic domain, FDH-coupled NADH fluorescence (FDH is formaldehyde dehydrogenase). Potency, µM (highest dose often 57.1 µM), without a hit: at the top dose activity change, negative = inhibition, usual class: inhibitors. 230,000 tested, 1.6% active. AID 2147;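 further: potency means the concentration at half of the fitted maximal effect; 0% = wells with enzyme and -100% = buffer wells without enzyme; nearly all actives have a fitted effect of over 50% in size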
NPSR antagonist = neuropeptide S receptor (human) antagonism, cAMP. CHO-NPSR cells, cAMP TR-FRET, antagonist mode. Potency, µM (doses to about 38.3 µM), without a hit: at the top dose activity change, negative = inhibition, most hits filed as inhibitors. 220,000 tested, 1% active; active means well fitted curve in the direction sought with a large enough effect; inconclusive means small, poorly fitted or top-dose-only effect, or another doubt; inactive means no such curve, though single readings can be large; an effect the other way counts as inactive or inconclusive; further: potency means the concentration at half of the fitted maximal effect; nearly all actives have a fitted effect of over 50% in size
Target sequence (Q6W5P4 whole entry, looked up): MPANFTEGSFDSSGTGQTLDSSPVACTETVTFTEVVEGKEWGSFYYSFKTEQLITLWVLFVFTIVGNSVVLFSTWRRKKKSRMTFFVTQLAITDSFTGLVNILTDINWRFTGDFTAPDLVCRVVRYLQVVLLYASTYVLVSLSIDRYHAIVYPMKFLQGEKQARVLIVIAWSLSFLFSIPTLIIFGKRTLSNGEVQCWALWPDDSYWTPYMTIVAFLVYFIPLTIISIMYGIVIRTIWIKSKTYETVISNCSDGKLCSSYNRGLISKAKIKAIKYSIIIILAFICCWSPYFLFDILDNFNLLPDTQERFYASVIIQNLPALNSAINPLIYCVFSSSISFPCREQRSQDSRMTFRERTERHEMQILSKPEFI
Sfp inh = blocks B. subtilis Sfp PPTase activity; Q9F4F7; Biochemical Sfp PPTase activity, qHTS; Potency, µM, for the others: largest response in the series, negative = inhibition, actives largely listed as inhibitors; 310,000 tested, 3.5% active; AID 1490; active means well fitted curve in the direction sought with a large enough effect; inconclusive means small, poorly fitted or top-dose-only effect, or another doubt; inactive means no such curve, though single readings can be large; an effect the other way counts as inactive or inconclusive;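 further: the enzyme is Sfp with the accession as filed and its product quenches rhodamine fluorescence; potency means the concentration at half of the fitted maximal effect; 0% = enzyme reaction without inhibitor and -100% = no enzyme wells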
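Compounds were incubated with enzyme (final 15 nM) for 15 min at room temperature before substrate addition started the reaction. Fluorescence at 525 nm excitation, 598 nm emission was recorded immediately and after 30 minutes.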
The depositor's hits bear a star; ? = inconclusive; nt = not tested or not shown; [ ] = another dose, or the depositor's remark. In the library only some 8.5% were active in any assay of this set; here they are far more common. Unless noted, the call rests on the fitted dose curve; in most records, active means well fitted inhibition curve with a large enough effect (not every such curve was filed as active); inconclusive means small, poorly fitted or top-dose-only effect, or another doubt; inactive means no such curve, though single readings can be large or run the other way. Unless noted, on the % scale 0 is the no-effect control and ±100 the full control effect.

SMILES	GoLoco inh red	ALDH1A1 inh	Coupling enz	KDM4E inh	NPSR antagonist	Sfp inh
Cc1ccc(S(=O)(=O)N2CCN(C(=O)c3ccccc3Cc3ccccc3)CC2)c(C)c1	nt	nt	-1	nt	nt	0%
Cc1ccccc1-n1nnnc1SC(C)C(=O)NC1CCCc2ccccc21 (stereo unspecified)	0%	4.5µM*	0	-2%	-27%	-14%
CC1(C)Cc2c(sc3c2c(=O)n(Cc2ccccc2)c2nncn32)CO1	3%	4%	3	-1%	?	12%
Cc1ccc(-c2csc(NC(=O)/C=C/c3ccco3)c2C(=O)O)cc1	-5%	?	-29	?	-33%	28µM*
COC(=O)c1ccc(CN2CCCC(C(=O)c3ccccc3OC)C2)cc1 (stereo unspecified)	nt	nt	-1	nt	nt	7%
C=CCc1cc(C)ccc1OCCOCCN1CCN(C)CC1	nt	nt	3	nt	nt	79µM*
CCn1c(SCC(=O)c2ccc(O)c(O)c2)nnc1-c1ccc(C)cc1	-5%	0%	1	25µM*	-8%[46.1 µM]	-16%
c1ccc(CCNc2ccnc3cc4ccccc4cc23)cc1	-6%	?	-44*	?	-59%	?
Cc1cccc(CN2CCc3c(OCC(=O)N4CCCc5ccccc54)cccc3C2=O)c1	23%	16µM*	-2	-4%	-24%	-11%
Cc1ccc(NC(=O)CN(C)C2CCCCC2)cc1Br	-17%	28µM*	-6	-2%	24%	56µM*
COc1ccc(S(=O)(=O)NC(C)C(=O)NCc2ccccn2)cc1Cl (stereo unspecified)	nt	nt	0	nt	nt	-12%
N/C(Cc1ccc(Cl)cc1Cl)=N\OC(=O)c1ccc(Br)o1	21%	nt	1	-17%	-20%	6%
Cn1c(-c2ccccc2)cnc1NCc1cccc([N+](=O)[O-])c1	nt	nt	0	nt	nt	-17%
Nc1ccccc1C(=O)NCCN1CCNC1=O	6%	?	1	?	-14%	24%
CC(=O)Nc1ccc(S(=O)(=O)N(CCCN2CCOCC2)Cc2cccs2)cc1	-6%	?	-2	?	0%	-27%
O=C1CCC/C1=C/Nc1ccc2c(c1)OCO2	-6%	?	-13	?	-26%[46.1 µM]	-11%
CC(=O)Nc1ccc(N2C(=O)CSC2c2ccc([N+](=O)[O-])cc2)cc1 (stereo unspecified)	nt	nt	0	nt	nt	10%
Cc1[nH]c(=O)[nH]c(=O)c1Cc1cccc2ccccc12	0%	10µM*	2	-11%	19%	15%
NC(=O)NC(=O)CSc1nc(C2CCCCC2)n(-c2ccccc2)n1	1%	7%	-4	10%	-30%	7%
CC/C(O)=C(\C#N)c1nnc2n1CCCCC2	1%	-12%	nt	-1%	5%[46.1 µM]	89µM*
CC1=NNC(=O)/C1=C\c1cn(-c2ccccc2)nc1-c1cccs1	8%	?	5	-12%	10µM*	32µM*
COc1ccc(/C=C2\C(=O)ON=C2c2ccccc2)cc1	nt	nt	-1	nt	nt	40µM*
Cc1ccc(/C(O)=C2/C(=O)C(=O)OC2c2ccc(Cl)cc2)cc1 (stereo unspecified)	-5%	?	21	-4%	-1%[46.1 µM]	2%
COc1ccc(Nc2nc(N3CCOCC3)nc(N3CCOCC3)n2)cc1Cl	nt	nt	0	nt	nt	0%
Cc1cc(C)c2c(c1)-c1c(ssc1=S)C(C)(C)N2C(=O)CSc1nncn1C	-10%	?	2	-1%	?	50µM*
CCCCc1cc2c(cn1)=C(OC(=O)c1cccs1)C(C)(OC(=O)CC)C(=O)C=2 (stereo unspecified)	19%[14.2 µM]	3.2µM*	-6	-2%[11.4 µM]	nt	-2%
CC1CCCC(C)N1C(=O)c1cc(-c2ccc3c(c2)OCO3)on1 (stereo unspecified)	nt	nt	-2	nt	nt	-5%
